The text below walks through data of paper PMC5540273 (PLoS ONE, 2017).

Some test systems named below: PIM1; PIM2; PIM3; PIP5K1A; PIP5K1C; PIP5K2B; PKMYT1; PKN1; PKN2; PLK1; PLK2; PLK3; PLK4; PRKCD; PRKCE; PRKCH; PRKCI.
What all share (conditions): concentration: 1 μM, replicates: in singlicate; n = 1
A further test relates to T1, PIP5K2C.
T1 construct: gene PIP4K2C

Another test concerns T2, PKAC-alpha.
T2 construct: gene PRKACA

The next test concerns T3, PKAC-beta.
T3 construct: gene PRKACB
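Note: KINOMEscan kinase panel screen.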

Take `Cn1ccc2ncnc(Oc3ccc(NC(=O)Nc4ccccc4)cc3)c21`: the “%Inh” value in the test with PIM1 is 8%; in the test with PIM2, 13%; in the test with PIM3, 22%; with PIP5K1A, 0%; in the test with PIP5K1C, 5%; with PIP5K2B, 5%. Further, the “%Inh” value was 1% in the test on PIP5K2C; 16% in the test on PKAC-alpha; 17% with PKAC-beta; 16% in the test with PKMYT1; 2% in the test with PKN1; 0% with PKN2. The “%Inh” value in the test on PLK1 was determined as 0%; in the test on PLK2, 0%; in the test on PLK3, 0%; with PLK4, 11%; with PRKCD, 7%; with PRKCE, 4%. Besides, the results for the “%Inh” value in the test on PRKCH and with PRKCI were 0% and 11%, respectively.
Take `Cl.O=C(Nc1cccc(-c2nn3ncccc3c2-c2ccnc(Nc3cccnc3)n2)c1)c1c(F)cccc1F` [GSK312879]: the “%Inh” value is 11% in the test with PIM1; 0% in the test with PIM2; 0% in the test with PIM3; 2% in the test on PIP5K1A; 11% in the test on PIP5K1C; 4% in the test with PIP5K2B. Also, the “%Inh” value in the test on PIP5K2C stood at 0%; with PKAC-alpha, 14%; in the test on PKAC-beta it was 19%; in the test on PKMYT1, 20%; in the test with PKN1 it was 45%; in the test on PKN2, 0%. Besides, the “%Inh” value amounted to 0% in the test on PLK1; 0% in the test with PLK2; 0% in the test on PLK3; 0% in the test on PLK4; 0% in the test on PRKCD; 5% in the test with PRKCE. For the same compound, the figures for the “%Inh” value in the test with PRKCH and with PRKCI were 16% and 0%, respectively.
On to `CC(C)(C)c1ccc(C(=O)Nc2cn3cc(-c4cccnc4)ccc3n2)cc1`, for which the “%Inh” value stood at 32% in the test with PIM1; 12% in the test on PIM2; 44% in the test with PIM3; 0% in the test with PIP5K1A; 17% in the test on PIP5K1C; 18% in the test with PIP5K2B. In addition, the “%Inh” value in the test on PIP5K2C came to 53%; in the test with PKAC-alpha it was 13%; with PKAC-beta, 33%; in the test with PKMYT1 it was 19%; in the test on PKN1, 25%; in the test with PKN2 it was 22%. Also, the “%Inh” value in the test on PLK1 was 0%; in the test on PLK2, 16%; with PLK3, 24%; in the test on PLK4 it was 15%; with PRKCD, 36%; in the test on PRKCE it was 4%. In addition, the “%Inh” value in the test with PRKCH is 0%; in the test with PRKCI, 26%.
As for `Cl.c1ccc(-c2n[nH]cc2-c2ccnc(-c3ccc(CN4CCOCC4)cc3)c2)nc1` [GW776245], the “%Inh” value stood at 13% with PIM1; 13% with PIM2; 15% with PIM3; 0% with PIP5K1A; 27% with PIP5K1C; 30% in the test with PIP5K2B. Besides, the “%Inh” value in the test on PIP5K2C was 0%; in the test with PKAC-alpha, 10%; in the test on PKAC-beta, 13%; with PKMYT1, 0%; in the test with PKN1, 0%; with PKN2, 0%. The “%Inh” value in the test with PLK1 was 17%; with PLK2, 0%; in the test on PLK3, 4%; in the test on PLK4 it was 0%; in the test with PRKCD it was 11%; in the test with PRKCE it was 0%. For the same compound, the “%Inh” value came to 0% with PRKCH and 48% with PRKCI.
On to `Cc1c(Cn2ccn3c(=O)cc(N4CCOCC4)nc23)cccc1C(F)(F)F` [GSK2289044], for which the “%Inh” value in the test with PIM1 worked out at 0%; in the test with PIM2, 0%; in the test with PIM3 it was 4%; in the test on PIP5K1A it was 0%; in the test on PIP5K1C, 10%; with PIP5K2B it was 15%. The “%Inh” value in the test with PIP5K2C is given as 0%; in the test on PKAC-alpha it was 11%; with PKAC-beta it was 0%; in the test on PKMYT1, 0%; in the test on PKN1 it was 20%; in the test on PKN2 it was 5%. For the same compound, the “%Inh” value in the test on PLK1, with PLK2, in the test on PLK3, with PLK4, in the test with PRKCD and in the test with PRKCE was 0% in each case. Moreover, the “%Inh” value was found to be 8% with PRKCH and 0% with PRKCI.
On to `COC(=O)c1c(-c2ccccc2)c2cc(C(=O)O)ccc2c(=O)n1Cc1ccccc1`, for which the “%Inh” value worked out at 0% with PIM1; 0% in the test with PIM2; 0% with PIM3; 18% in the test with PIP5K1A; 17% with PIP5K1C; 22% in the test with PIP5K2B. The “%Inh” value turned out to be 13% with PIP5K2C; 0% with PKAC-alpha; 24% with PKAC-beta; 0% in the test on PKMYT1; 0% with PKN1; 0% with PKN2. Further, the “%Inh” value with PLK1 was found to be 0%; in the test with PLK2, 12%; in the test on PLK3 it was 0%; in the test with PLK4 it was 11%; in the test on PRKCD, 0%; with PRKCE, 0%. Further, the “%Inh” value in the test on PRKCH is recorded as 4%; with PRKCI it was 0%.
On to `COc1ccc(CNC(=O)NC2CCN(c3ccnc(Nc4cc(OC)c(OC)c(OC)c4)n3)C2)cc1` (stereo not shown) [GSK1379748], for which the “%Inh” value with PIM1 stood at 7%; with PIM2, 0%; in the test on PIM3, 0%; in the test on PIP5K1A, 36%; in the test with PIP5K1C, 73%; with PIP5K2B it was 7%. Further, the “%Inh” value stood at 87% in the test with PIP5K2C; 0% in the test on PKAC-alpha; 0% with PKAC-beta; 3% in the test on PKMYT1; 0% in the test with PKN1; 0% in the test with PKN2. For the same compound, the “%Inh” value was found to be 0% in the test with PLK1; 0% with PLK2; 0% in the test on PLK3; 19% in the test with PLK4; 0% with PRKCD; 14% in the test with PRKCE. In addition, the “%Inh” value in the test on PRKCH amounted to 0%; in the test on PRKCI, 30%.
With `Fc1cc(Cl)ccc1Nc1ccnc2cc(-c3ccc(CN4CCCCC4)o3)ccc12` [GW560116], the “%Inh” value is 13% with PIM1; 0% in the test on PIM2; 0% with PIM3; 0% in the test with PIP5K1A; 57% in the test with PIP5K1C; 5% in the test on PIP5K2B. Moreover, the “%Inh” value with PIP5K2C is listed as 71%; in the test on PKAC-alpha it was 100%; in the test with PKAC-beta, 0%; in the test with PKMYT1, 0%; with PKN1, 0%; in the test on PKN2, 0%. Also, the “%Inh” value in the test on PLK1 was found to be 0%; in the test with PLK2 it was 0%; in the test on PLK3, 0%; in the test on PLK4, 51%; in the test on PRKCD, 0%; with PRKCE, 5%. The “%Inh” value in the test with PRKCH and in the test on PRKCI was 0% each time.
